The results in this text go back to the supplement of paper PMC11219838.

Structures are written as SMILES. A number with no mark means an inactive call.

The subject of one experiment is Ditylenchus dipsaci. Put plainly: proportion of mobile D. dipsaci (mixed stage) relative to DMSO control (fraction of DMSO control); higher = more viable, less nematicidal, active = 0.86 or less; extreme values may be limits of the assay. Conditions: 60 µM; 5 days; temperature: 20 °C. The gist of the method:
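Ditylenchus dipsaci nematodes were cultured on pea plants in Gamborg B-5 agar, then extracted into water through a filter funnel, and roughly 20 worms in distilled water were placed in each well of a 96-well plate. Compound was pinned in to a final concentration of 60 µM (0.6% v/v DMSO), and the sealed plates were shaken at 200 rpm for 5 days at 20 °C. Mobile worms were counted under the microscope after 2 µL of 1 M NaOH was added. Mobility is given relative to DMSO controls as the mean of two biological replicates.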
With `O=C(NCCc1ncc(C(F)(F)F)cc1Cl)c1ccccc1C(F)(F)F` [fluopyram], the “proportion of mobile D. dipsaci” value was 0 (active).

Consider `CNC(=O)O/N=C(\SC)C(=O)N(C)C` [oxamyl], for which the “proportion of mobile D. dipsaci” value was 1.

For `CC[C@H](C)[C@H]1O[C@]2(C=C[C@@H]1C)C[C@@H]1C[C@@H](C/C=C(\C)[C@@H](O[C@H]3C[C@H](OC)[C@@H](O[C@H]4C[C@H](OC)[C@@H](O)[C@H](C)O4)[C@H](C)O3)[C@@H](C)/C=C/C=C3\CO[C@@H]4[C@H](O)C(C)=C[C@@H](C(=O)O1)[C@]34O)O2.CO[C@H]1C[C@H](O[C@H]2[C@H](C)O[C@@H](O[C@@H]3/C(C)=C/C[C@@H]4C[C@@H](C[C@]5(C=C[C@H](C)[C@@H](C(C)C)O5)O4)OC(=O)[C@@H]4C=C(C)[C@@H](O)[C@H]5OC/C(=C\C=C\[C@@H]3C)[C@]54O)C[C@@H]2OC)O[C@@H](C)[C@@H]1O` [abamectin], the “proportion of mobile D. dipsaci” value was 0.727 (active).

For the compound `CC(C)NC(=O)N1CC(=O)N(c2cc(Cl)cc(Cl)c2)C1=O` [iprodione], the “proportion of mobile D. dipsaci” value is 1.

For another experiment, the system named is Caenorhabditis elegans L1 (N2). Briefly: survival and reproduction score of C. elegans L1 (0: 0-10 living worms, 1: 11-20, 2: 21-50, 3: >50, 4: overgrown) (score 0-4); higher = more worms, less nematicidal, active = 1 or less; extreme values may be limits of the assay. The settings on record: 60 µM; 6 days; temperature: 20 °C. A digest of the protocol: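 In liquid NGM with E. coli HB101, approximately 20 synchronized C. elegans N2 L1s per 96-well well were exposed to compound at 60 µM final (0.6% v/v DMSO) for 6 days at 20 °C with shaking at 200 rpm in sealed plates. Survival and reproduction were judged under a dissection microscope as an ordinal rating of living worms per well. Ratings went from 0 (0–10 worms) to 4 (overgrown, starved) and were averaged over two biological replicates.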
With `Cc1ccc(-c2nc(-c3ccccn3)no2)cc1C`, the “survival and reproduction score” value is 3.5.

For `CCOc1nc(-c2ccc(C)cc2)ccc1-c1noc(-c2ccc(F)cc2)n1`, the “survival and reproduction score” value is 2.

As for `O=C(CSc1nnc(-c2cccc(Br)c2)o1)NC1CCCCC1`, the “survival and reproduction score” value was 4.

Regarding `Clc1ccc(CSc2nnc(-c3ccccc3)o2)cc1Cl`, the “survival and reproduction score” value was 4.

On to `O=C(NCCc1ncc(C(F)(F)F)cc1Cl)c1ccccc1C(F)(F)F` [fluopyram], for which the “survival and reproduction score” value is 0 (active).

With `COc1ccccc1-c1nnc(SCC(=O)Nc2ccc(Br)cn2)o1`, the “survival and reproduction score” value was 4.

In the case of `Fc1ccc(-c2noc(COc3ccccc3Cl)n2)cc1`, the “survival and reproduction score” value is 4.

`COc1ccc(Cl)cc1NC(=O)CSc1nnc(-c2ccc(Br)cc2)o1`: the “survival and reproduction score” value is 4.

Consider `Brc1ccc(-c2nc(-c3ccncc3)no2)cc1`, for which the “survival and reproduction score” value is 0 (active).

For the compound `Clc1ccc(OCc2nc(-c3cccs3)no2)cc1`, the “survival and reproduction score” value is 2.5.

Consider `O=C(CSc1nnc(-c2ccccc2)o1)Nc1cccc(Cl)c1`, for which the “survival and reproduction score” value is 4.

With `O=C(CSc1nnc(-c2cccc3ccccc23)o1)Nc1cccc(F)c1`, the “survival and reproduction score” value was 4.

In the case of `COc1ccc(Cl)cc1-c1noc(-c2cccc(C)c2)n1`, the “survival and reproduction score” value was 4.

`Cc1ccccc1CSc1nnc(-c2ccncc2)o1`: the “survival and reproduction score” value was 4.

In the case of `O=C(CSc1nnc(-c2cccc(Cl)c2)o1)Nc1nccs1`, the “survival and reproduction score” value is 4.

On to `O=C(CSc1nnc(-c2ccco2)o1)Nc1ccc(F)cc1`, for which the “survival and reproduction score” value is 3.5.

Regarding `Clc1ccc(OCc2nc(-c3ccccn3)no2)c(Br)c1`, the “survival and reproduction score” value is 4.

As for `C=C(C)COc1ccc(-c2nc(-c3cccnc3)no2)cc1`, the “survival and reproduction score” value is 3.

For the compound `O=C(CSc1nnc(-c2cc3ccccc3o2)o1)NC1CC1`, the “survival and reproduction score” value was 4.

In the case of `O=C(CSc1nnc(-c2ccccc2)o1)Nc1ccccc1F`, the “survival and reproduction score” value was 4.

`CC(Sc1nnc(-c2ccccc2)o1)C(=O)Nc1nccs1` (stereo not drawn): the “survival and reproduction score” value was 4.

As to `Cc1cccc(OCc2nc(-c3ccc(Br)cc3)no2)c1`, the “survival and reproduction score” value is 4.

For the compound `CNC(=O)O/N=C(\SC)C(=O)N(C)C` [oxamyl], the “survival and reproduction score” value is 4.

`Cc1ccc(NC(=O)CSc2nnc(-c3ccco3)o2)cc1Cl`: the “survival and reproduction score” value was 4.

In the case of `COc1nc(-c2ccc(Cl)cc2)ccc1-c1noc(C)n1`, the “survival and reproduction score” value was 4.

For the compound `Fc1ccc(OCc2nc(-c3ccc(Br)cc3)no2)cc1`, the “survival and reproduction score” value is 3.

Turning to `COc1ccc(-c2noc(-c3ccccc3Br)n2)cc1`, the “survival and reproduction score” value was 4.

As to `Cc1ccc(-c2noc(COc3cc(C)ccc3C)n2)cc1`, the “survival and reproduction score” value is 4.

Regarding `O=C(CSc1nnc(-c2ccccc2)o1)Nc1ccccc1C(F)(F)F`, the “survival and reproduction score” value was 4.

`O=C(CSc1nnc(-c2cccc(Br)c2)o1)Nc1ccccn1`: the “survival and reproduction score” value is 4.

In the case of `Cc1cc(C)cc(-c2nc(-c3ccc(Cl)cc3)no2)c1`, the “survival and reproduction score” value was 4.

With `CC[C@H](C)[C@H]1O[C@]2(C=C[C@@H]1C)C[C@@H]1C[C@@H](C/C=C(\C)[C@@H](O[C@H]3C[C@H](OC)[C@@H](O[C@H]4C[C@H](OC)[C@@H](O)[C@H](C)O4)[C@H](C)O3)[C@@H](C)/C=C/C=C3\CO[C@@H]4[C@H](O)C(C)=C[C@@H](C(=O)O1)[C@]34O)O2.CO[C@H]1C[C@H](O[C@H]2[C@H](C)O[C@@H](O[C@@H]3/C(C)=C/C[C@@H]4C[C@@H](C[C@]5(C=C[C@H](C)[C@@H](C(C)C)O5)O4)OC(=O)[C@@H]4C=C(C)[C@@H](O)[C@H]5OC/C(=C\C=C\[C@@H]3C)[C@]54O)C[C@@H]2OC)O[C@@H](C)[C@@H]1O` [abamectin], the “survival and reproduction score” value is 0 (active).

With `CC(C)NC(=O)N1CC(=O)N(c2cc(Cl)cc(Cl)c2)C1=O` [iprodione], the “survival and reproduction score” value was 4.

Consider `Cc1ccc(-c2nc(-c3ccc(F)cc3)no2)cc1`, for which the “survival and reproduction score” value is 0 (active).

Consider `Cc1cc(C)cc(NC(=O)CSc2nnc(-c3ccccc3)o2)c1`, for which the “survival and reproduction score” value was 4.

Turning to `Cc1ccc(-c2noc(CSc3nc4ccccc4[nH]3)n2)cc1`, the “survival and reproduction score” value is 4.

`C=CCSc1nnc(-c2ccc(Br)cc2)o1`: the “survival and reproduction score” value is 0 (active).

On to `Cc1ccc(-c2noc(-c3ccccc3OCC(N)=O)n2)cc1`, for which the “survival and reproduction score” value is 4.

For the compound `Clc1ccc(CSc2nnc(-c3ccccc3Cl)o2)cc1`, the “survival and reproduction score” value is 4.
